target: Glucose transporter (Leishmania mexicana) (UniProt O61059); experiment: ST_JUDE_LEISH: Cytotoxicity at 2uM final concentration against transgenic Leishmania Mexicana promastigotes LmGT2 that are glucose transport deficient and complemented with the L. Mexicana glucose transporter 2. Activity is measured by DNA content using SYBR green in vitro; assay type: functional

SMILES | inhibition
CCN(CC)CCN(Cc1ccc(-c2ccc(C(F)(F)F)cc2)cc1)C(=O)Cn1cc(Cc2cnn(C)c2)c(=O)nc1/C=C/c1cccc(F)c1F | 2.54%
Fc1ccc2[nH]c(-c3cccc(-c4cccc(CN5CCN(c6cnccn6)CC5)c4)c3)nc2c1 | 4.27%
NC(=O)c1cc(-c2ccccc2)cc2c(C3CCC(NCc4ccccc4)C3)c[nH]c12 (stereo not given) | 0.8%
CCCCc1ccccc1NS(=O)(=O)c1ccc(OC)c(N2CCNCC2)c1 | -2.27%
Cc1cc(C(=O)N(Cc2ccc(-c3ccc(CNCCc4ccc(S(C)(=O)=O)cc4)cn3)cc2)C(C)CN(C)C)ccc1[N+](=O)[O-] (stereo not given) | 6.55%
Fc1cc(Cl)ccc1Nc1ccnc(Nc2ccc3cn[nH]c3c2)n1 | 5.1%
CC1CC(NCCCNc2cc(=O)c3ccccc3[nH]2)c2c1cc(Cl)c(Cl)c2Cl (stereo not given) | 2.54%
Cc1nc(-c2nc(NCCc3c(C)noc3C)ncc2-c2ccsc2)sc1C | 2.5%
CCCCCCOc1ccc(/C(N)=N\Cc2ccccc2)c2c1CCCC2 | 0.11%
CSc1nc2cc3c(cc2n1C(=O)c1ccc(C)cc1)OCCO3 | 2.89%
O=[N+]([O-])c1ccc(N2CCCN(C(=S)Nc3ccc(F)cc3Br)CC2)nc1 | 1.29%
N#Cc1cc(N(CCCOc2cccc(OC(F)(F)F)c2)Cc2ccccc2C(F)(F)F)ccc1C(F)(F)F | 0.94%
CC1(C)NC(N)=NC(=N)N1OCCCNC(=O)c1ccc([N+](=O)[O-])cc1 | 3.92%
O=C(/C=C/c1ccc(Cl)c(Cl)c1)NCCCCCN1CCC(NC(=S)Nc2ccc(Cl)cc2Cl)CC1 | 7.71%
CN1CCN(c2ccnc3ccc(NC(=O)Nc4cccc5c(-c6ccncc6)cccc45)cc23)CC1 | 0.32%
CCOc1c(OC)ccc2c1CCN(CCN1CCC(NC(=O)c3ccc(-c4cccc(C(F)(F)F)c4C(F)(F)F)cc3)CC1)C2 | 1.39%
OCC1CCN(Cc2ccc(-c3ccc(-c4nc5cc(F)ccc5[nH]4)cc3)cc2)CC1 | 4.78%
O=C(/C=C/c1ccc(Cl)c(Cl)c1)NCCCCCN1CCC(NC(=O)Nc2ccc(C(F)(F)F)cc2)CC1 | 8.81%
CCOCn1c(-c2ccccc2)cc2c3c(N)nc(N)nc3ccc21 | 101%
Cc1nn(-c2ccc(Cl)cc2)c2[nH]c(CN3CCN(c4cccc(Cl)c4)CC3)cc(=O)c12 | 17%

SMILES | inhibition
COc1cccc(-c2cc(C(F)(F)F)n3ncc(C(=O)Nc4cc(Cl)ccc4O)c3n2)c1 | -2.22%
COc1cc(Nc2nc(N)n(C(=O)c3ccc4c(c3)OCO4)n2)cc(OC)c1OC | 0.33%
CCN(CC)CC(O)c1cc(-c2ccc(OC)cc2)nc2cc(Cl)ccc12 (stereo not given) | 7.55%
COc1ccc(Nc2nc(N/N=C/c3ccc(-c4ccc([N+](=O)[O-])cc4)o3)nc(Nc3ccccc3)n2)cc1 | 9.94%
COc1ccc(-c2cnn3ccc(Nc4cc(OC)c(OC)c(OC)c4)nc23)cc1OC | 9.46%
O=C(COc1ccc(F)cc1)NC1CCN(c2ccnc3cc(Cl)ccc23)C1 (stereo not given) | 6.88%
CC(=O)c1ccc2c(c1)CCN(CCC1CCC(NC(=O)c3cc4ccccc4[nH]3)CC1)CC2 (stereo not given) | 3.71%
Cn1cc(C(=O)Nc2cccc(-c3cccc(-c4nc5ccccc5[nH]4)c3)c2)n(C)c1=O | 2.54%
c1ccc(-n2cncn2)cc1 | 4.67%
O=C(c1ccc(Br)o1)N1N=C(c2cccs2)CC1c1ccc(Br)cc1 (stereo not given) | 3.94%
COc1ccc(CC(=O)Nc2ccc(Nc3nc(C)cc(N4CCCC4)n3)cc2)cc1 | 16.1%
Cc1cc(O)nc(NC#N)n1 | 2.82%
N#Cc1ccc(N[C@@H](CC2CCCCC2)C(=O)Nc2ccc(-c3ccccc3)cc2)c2ccccc12 | 3.75%
COc1ccc(NC(=O)[C@H](CC(C)C)Nc2cc(C)nc(NCC3CCCCC3)n2)cc1 | 0.83%
S=C(NCCCCCN1CCC(c2c[nH]c3ccccc23)CC1)Nc1cccc(I)c1 | -1.76%
Cc1nc2nc(N)nc(N)c2c(C)c1Cc1ccccc1 | 1.2%
FC(F)(F)c1cccnc1N1CCC(Nc2nc3cc(Cl)ccc3[nH]2)CC1 | 3.47%
CN(C)CCNC(=O)NC1CN(c2ncnc3cc(-c4ccccc4)sc23)C1 | 4.03%
CN1CCC(Oc2ccc(CN3CC[C@H](NC(=O)c4ccc(Cl)c(F)c4)C3)c3ccccc23)C1 (stereo not given in full) | 2.67%
O=C(Nc1cccnc1)c1cc(-c2cc(Cl)ccc2O)n[nH]1 | 3.15%
